Only some compounds are listed: those with a hit (about 12% of all), similar ones and a draw of the others.
Cav32 inh – blocks human Cav3.2 T-type calcium channel | O95180 | Cav3.2-expressing cells, Fluo-4 calcium fluorescence FDSS; hits give low values | B-score at 10 µM | 100,000 compounds, 4% hits | AID 449739;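 active means single-dose well whose peak fluorescence ratio is a statistical outlier from its plate by either plate-standardised score or position-corrected B-score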
hDAT+cocaine – changed human dopamine transporter uptake under cocaine IC80 | Q01959 | LLC-PK1 hDAT cells, [14C]-dopamine uptake with cocaine IC80; actives deviate in either direction | B-score at 10 µM | 110,000 compounds, 1.3% hits | AID 449768;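 active means Z score or B-score, a plate-position-corrected score, falls beyond the plate's 99.7% confidence bounds, in either direction; inactive means both scores lie inside the 99.7% bounds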;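 further: scored against the spread of the other compound wells on the same plate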
PostGolgi yeast – growth inhibition of a yeast mutant, post-Golgi transport screen; inhibition, % at 10 µM; AID 739; 98,000 compounds, 0.9% hits; post-Golgi transport phenotypic cell assay;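 further: yeast cells grown in 1536-well plates; yeast grown about 18 h at 30C before absorbance read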
PostGolgi ctrl – inhibits growth of the yeast control strain | efflux-deficient yeast background strain, growth absorbance A615, 16 h | inhibition, % at 10 µM | 98,000 compounds, 5% hits | AID 738
PLAP activator – activators of human placental alkaline phosphatase | P05187 | purified PLAP enzyme, luminescent substrate read-out; hits give high values | activation fold at 20 µM | 96,000 compounds, 1.2% hits; in the data active means activation fold above about 2
D1 allo mod – D1 dopamine receptor (human) allosteric modulation. P21728. HEK293 D1, CRE-luciferase, dopamine EC30 potentiation; actives deviate in either direction. B-score at 10 µM. 58,000 compounds, 5.9% hits;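 active means luminescence count or its row- and column-corrected plate score outside the 99.7% band of the plate's sample wells, on either side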
* = called active by the depositor. Unless noted, no stated cut-off is given here; in the data, active means inhibition above about 30%; inactive means the rest.

What do the screens show for `Cc1cccc(OCCCSc2nc3ccc(C)cc3[nH]2)c1`?
Cav32 inh: -4.6*; hDAT+cocaine: 0.852; PostGolgi yeast: -8.3; PostGolgi ctrl: 7.6; PLAP activator: 1.2

How did CN(c1cccc(NC(=O)CN2C(=O)c3ccccc3S2(=O)=O)c1)S(C)(=O)=O do in these assays?
Cav32 inh: 1.09; hDAT+cocaine: 0.362; PostGolgi yeast: 6.0; PostGolgi ctrl: 32.7*; PLAP activator: 0.9; D1 allo mod: -0.83

Results for Cc1cc(/C=N/n2cnnc2)c(C)n1-c1ccc(OCc2ccccc2F)cc1 ?
Cav32 inh: -1.08; hDAT+cocaine: 1.34; PostGolgi yeast: 7.2; PostGolgi ctrl: 64.6*; PLAP activator: 1.1; D1 allo mod: -2.53

Results for Cc1ccc(S(=O)(=O)NC2=NCN(Cc3cccnc3)CN2)cc1 ?
Cav32 inh: 0.982; hDAT+cocaine: -1.22; PostGolgi yeast: -10.5; PostGolgi ctrl: 14.7; PLAP activator: 0.8; D1 allo mod: -0.394

How did COc1ccc(OC)c(NC(=O)C2=C(C)Nc3ncnn3C2c2cccs2)c1 (stereo not drawn) do in these assays?
Cav32 inh: 0.439; hDAT+cocaine: 0.584; PostGolgi yeast: -3.6; PostGolgi ctrl: -1.5; PLAP activator: 1.1; D1 allo mod: 1.05

Results for CCCCCc1c(C)nc(NCc2ccccc2)[nH]c1=O ?
Cav32 inh: -0.975; hDAT+cocaine: 0.149; PostGolgi yeast: 10.7; PostGolgi ctrl: 39.3*; PLAP activator: 1

How did c1ccc(-c2nc(-c3ccccn3)no2)cc1 do in these assays?
Cav32 inh: 0.58; hDAT+cocaine: 0.648

What do the screens show for `COc1ccccc1N1CCN(c2ccc(-c3ccccc3)nn2)CC1`?
Cav32 inh: -1.91; hDAT+cocaine: -0.224; PostGolgi yeast: 5.5; PostGolgi ctrl: 4.3; PLAP activator: 0.8; D1 allo mod: -5.39*

Results for Cc1cc(/C=N/n2cnnc2)c(C)n1-c1ccc(OCc2ccc(Cl)cc2)cc1 ?
Cav32 inh: 0.155; hDAT+cocaine: 0.64; PostGolgi yeast: 10.8; PostGolgi ctrl: 77.6*; PLAP activator: 1.1

Results for CCOc1ccccc1CN(CCc1ccc2c(c1)OCO2)Cc1ccccn1 ?
Cav32 inh: -4.33*; hDAT+cocaine: 0.688; PostGolgi yeast: -3.1; PostGolgi ctrl: 7.6; PLAP activator: 1.2; D1 allo mod: -0.584

What do the screens show for `C#CCCOC(=O)N1C2=NC(C(=O)OC)=C(C(=O)OC)[C@@H]3N(Cc4ccccc4)c4ccccc4[C@]23C[C@H]1C(=O)OC`?
Cav32 inh: -2.97; hDAT+cocaine: 0.872

Results for O=C(CSc1nc2ccccc2o1)Nc1ccccc1N1CCCCCC1 ?
Cav32 inh: -6.58*; hDAT+cocaine: 0.0518; PostGolgi yeast: 3.4; PostGolgi ctrl: 21.2; PLAP activator: 1; D1 allo mod: -0.727

What do the screens show for `CCOc1ccc(NCc2nnc(SCc3ccccc3Cl)n2-c2ccccc2)cc1`?
Cav32 inh: -4.22*; hDAT+cocaine: -12*; PostGolgi yeast: 6.5; PostGolgi ctrl: 9.2; PLAP activator: 1.3

How did O=C(Cc1cccs1)N(Cc1cccs1)C1(C(=O)NC2CCCCC2)CCCCC1 do in these assays?
Cav32 inh: -5.52*; hDAT+cocaine: -0.984; PostGolgi yeast: 0.5; PostGolgi ctrl: 30.9*; PLAP activator: 1.1

Results for Cc1ccc(C)c(N(CC(=O)NCc2ccc3c(c2)OCO3)C(=O)CCC(=O)Nc2ccccn2)c1 ?
hDAT+cocaine: 0.238; PostGolgi yeast: -1.4; PostGolgi ctrl: 30.3*; PLAP activator: 1.9; D1 allo mod: 0.575

How did CC1(c2ccccn2)Nc2ccccc2-c2nc3ccccc3n21 (stereo not drawn) do in these assays?
Cav32 inh: 2.29; hDAT+cocaine: 0.534; PostGolgi yeast: 14.9; PostGolgi ctrl: 22.1; PLAP activator: 0.9; D1 allo mod: -0.238

Results for COC(=O)C1CCN(C(=O)c2sc3nc(-c4ccc(F)cc4)cn3c2C)CC1 ?
Cav32 inh: 2.76; hDAT+cocaine: 0.413; PostGolgi yeast: 1.6; PostGolgi ctrl: 0.6; PLAP activator: 1.4; D1 allo mod: 1.75

What do the screens show for `S=C(c1ccc2c(c1)OCO2)N1CCCC1`?
Cav32 inh: 0.908; hDAT+cocaine: -1.15; PostGolgi yeast: -15.3; PostGolgi ctrl: 2.7; PLAP activator: 0.8; D1 allo mod: 0.282

What do the screens show for `COC(=O)CCn1nnc(-c2cccs2)n1`?
hDAT+cocaine: 0.143; PostGolgi yeast: -2.9; PostGolgi ctrl: -7.0; PLAP activator: 0.9; D1 allo mod: -0.304
